According to PubChem BioAssay AID588692 (Broad Institute, 2011):
Several values for one entry are separate records, joined by “and”; a condition that tells them apart may be missing. Equal values may be shown once. Out of some 360,000 compounds screened, about 830 (0.23%) were called active. This excerpt belongs to a sample that is enriched for actives. Values without a mark were called inactive.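 How the source made its calls: active means mean luciferase reporter signal, scaled so untreated is 0 and the glycosylation-blocking control 100, at or above a set limit in every replicate; inconclusive means mean reaches the limit but not every replicate does; inactive means mean below the limit.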

assay: D54 reporter luminescence gain compounds – D54 ERlucT cells, set 2, N-linked glycosylation inhibitor project, primary screen (AID 588692); conditions: D54 ERlucT glycosylation luciferase reporter, 24 h; at 12.5 µM; hits give high values; percent of 100 nM tunicamycin response;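 further: luciferase carries N-glycosylation sites so blocking glycosylation raises the light; 0% = median of neutral control wells and 100% = median of 100 nM tunicamycin wells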

Row | Structure (SMILES) | reporter increase
1 | CC(C)(C)N1C(=O)[C@H]2[C@@H](c3ccc(Br)cc3)N3C(=O)N(c4cccc(Cl)c4)C(=O)[C@@]3(C)[C@H]2C1=O | -3.13%
2 | O=C1c2cccc3c([N+](=O)[O-])ccc(c23)C(=O)N1CC1CCCO1 (centres undefined) | 29.4% (active)
3 | Cc1ccc(S(=O)(=O)NC(=O)N2CCCN(Cc3ccc(F)cc3)CC2)cc1 | -2.48%
4 | C/C(=N\OCC(=O)Nc1ccc(Br)cc1)c1cccs1 | 2.32%
5 | CC1CCCC(NC(=O)c2cc(-c3ccncc3)nc3ccccc23)C1C (centres undefined) | 0.382%
6 | CCC1=C(OC(=O)N(CC)CC)N2C(=O)OC(=NCCc3c[nH]c4ccccc34)[C@]2(C)[C@H]2C1=CC[C@H]1C(=O)N(CC)C(=O)[C@H]12 | -4.07%
7 | NC(=O)CC(NC(=O)Cc1cccc2ccccc12)c1ccc(NCc2cc(F)ccc2F)c([N+](=O)[O-])c1 (centres undefined) | 16%
8 | COC(=O)c1cccc(N(C(=O)c2ccco2)C(C(=O)NC2CCCC2)c2ccco2)c1 (centres undefined) | 1.26%
9 | CN(CCO)C(=O)c1nc[nH]c1C(=O)N(C)Cc1ccccc1 | 1.82%
10 | O=[N+]([O-])c1ccc(C=Nc2ccc(Cl)cc2Cl)s1 | 36.7% (active)
11 | COCCn1cnc2c1c(=O)n(CC(=O)NN)c(=O)n2Cc1ccccc1 | -0.206%
12 | CCc1c(C)n([O-])c2c([n+]1=O)CCCCC2 | 2%
13 | COc1ccc([C@@H]2[C@@H]3C(=O)N(C(C)(C)C)C(=O)[C@@H]3[C@]3(Cc4ccccc4)C(=O)N(c4cccc(Br)c4)C(=O)N23)cc1 | 36.7% (active)
14 | COCOc1cccc(CN2CCC(C)(Oc3ccc(SC)cc3)C2)c1 (centres undefined) | -0.871%
15 | Cn1c(=O)n(C)c2cc(S(=O)(=O)Nc3ccc(F)cc3)ccc21 | 2.56%
16 | N#Cc1cc([N+](=O)[O-])ccc1NCC1CCCO1 (centres undefined) | -0.076%
17 | CCN1C(=O)CS/C1=N\c1nccs1 | 0.352%
18 | CC(C)C[C@H](NC(=O)NCCc1ccc(Cl)cc1)C(=O)O | 0.0345%
19 | Cc1cccc(C)c1NC(=O)Nc1ccccc1-n1ccnc1 | 0.968%
20 | COCCCNC(=O)c1cccc2c(-c3ccc(O)c(OC)c3)coc12 | 31.5% (active)
21 | Cc1cccc(N2C(=O)N3[C@H](c4ccc(F)cc4)[C@@H]4C(=O)N(C5CCCCC5)C(=O)[C@@H]4[C@]3(Cc3ccccc3)C2=O)c1 | 78.2% (active)
22 | O=C(CCl)Nc1ccc(Sc2ccc(NC(=O)CCl)cc2)cc1 | 41% (active)

Row | Structure (SMILES) | reporter increase
23 | Cc1ccc2nc(-c3ccncc3)cc(C(=O)Nc3ccc(OC(F)F)cc3)c2c1 | -8.25%
24 | Cc1ccccc1NC(=O)c1ccc(COc2ccc3c(C)cc(=O)oc3c2)cc1 | -2.09%
25 | CC1CCN(c2ccc(-c3ccc(NC(=O)c4ccco4)cc3)nn2)CC1 | -3.17%
26 | CC(C)CC1C(=O)N(Cc2cn(CC3CCCCC3)nn2)CCS(=O)(=O)N1Cc1ccc(-c2ccc(Cl)cc2)cc1 (centres undefined) | -5.63%
27 | Cc1ccc(NNC(=O)c2cccs2)cc1Cl | 1.56%
28 | O=C(NCCCn1ccnc1)c1cc(Br)c(Br)s1 | -1.37%
29 | COc1ccccc1CNC(=O)c1cc(-c2cc(F)ccc2OC)n[nH]1 | 0.448%
30 | CC1(C)CC(=O)C=C(NCc2ccncc2)C1 | 1.27%
31 | CNC(=O)c1cccc2nc3ccccc3nc12 | 39.1% (active)
32 | CCN(C(=O)c1cc([N+](=O)[O-])ccc1NCc1cccnc1)c1ccccc1 | -2.09%
33 | CCCc1nc2ccccc2c(C(=O)OCc2nnc(-c3cc(OC)c(OC)c(OC)c3)o2)c1CC | 1.91%
34 | Fc1ccc2nc(-c3ccccc3)nc(SCc3nnc(-c4ccccc4)o3)c2c1 | -4.84%
35 | CN(C)S(=O)(=O)c1ccc(N2CCCC2)c(C(=O)Nc2ccc(Br)cc2F)c1 | -1.25%
36 | N#Cc1ccc(C2=CC(=O)C[C@H](c3ccc(Cl)cc3)C2)cc1 | 1.89%
37 | CN(CCOc1ccc(CC2SC(=O)NC2=O)cc1)c1ccccn1 (centres undefined) | 4.03% and 1.28%
38 | O=C(CCNS(=O)(=O)c1ccccc1)NCCSc1ccc(Br)cc1 | 2.32%
39 | COc1ccc(-c2c(C#N)cnc(C)c2C)c(O)c1OC | 1.16%
40 | CC(C)NC(=O)Nc1cccc2c1O[C@H](CN(C)S(=O)(=O)c1cccs1)[C@@H](C)CN([C@H](C)CO)C2=O | 0.641%
41 | O=C(NCCN1CCOCC1)c1cc(Sc2cccc(Cl)c2)nc2ccccc12 | -2.52%
42 | Cc1cc(S(=O)(=O)c2cc3ccc(O)c(C)c3oc2=O)ccc1F | 1.14%
43 | CC/C(=N\NC(=O)c1c(C)nc2ccccn12)c1ccc(Cl)cc1 | -0.008%
44 | COc1ccc(OC)c2[nH]c(=O)c(CCNC(=O)C(=O)c3c[nH]c4ccccc34)cc12 | -0.931%
